{"source": "PubChem BioAssay (EPA / NIEHS)", "key": {"[1]": {"molecular_target": "Oxysterols receptor LXR-alpha (Homo sapiens) (UniProt Q13133)", "sequence (Q13133 whole entry, looked up)": "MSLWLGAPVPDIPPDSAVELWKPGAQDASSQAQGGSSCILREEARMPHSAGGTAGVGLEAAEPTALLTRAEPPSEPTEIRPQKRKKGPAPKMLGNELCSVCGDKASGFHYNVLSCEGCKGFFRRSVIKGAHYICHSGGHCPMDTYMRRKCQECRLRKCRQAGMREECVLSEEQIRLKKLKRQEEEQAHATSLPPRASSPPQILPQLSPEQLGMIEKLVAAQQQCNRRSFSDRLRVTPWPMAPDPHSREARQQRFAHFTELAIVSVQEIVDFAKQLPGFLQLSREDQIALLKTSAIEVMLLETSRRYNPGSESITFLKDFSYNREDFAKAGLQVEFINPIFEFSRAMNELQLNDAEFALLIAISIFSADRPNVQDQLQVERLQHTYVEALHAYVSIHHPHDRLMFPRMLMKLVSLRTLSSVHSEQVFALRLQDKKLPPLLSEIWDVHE", "test": "ATG_LXRa_TRANS: Attagene TRANS-FACTORIAL HepG2 Assay for human Liver X Receptor alpha (LXRa) (AID 2282980; active means hit-call score of the fitted dose curve at least 0.9, where 1 is the maximum)", "conditions": "HepG2 Attagene TRANS reporter, LXRa transactivation", "method_in_brief": "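Transient HepG2 transfectants, 24 h dosing, RT-PCR/CE mRNA reporter quantitation; gain-of-signal vs DMSO.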"}, "[2]": {"molecular_target": "Oxysterols receptor LXR-beta (Homo sapiens) (UniProt P55055)", "sequence (P55055 whole entry, looked up, the tested form may be a part)": "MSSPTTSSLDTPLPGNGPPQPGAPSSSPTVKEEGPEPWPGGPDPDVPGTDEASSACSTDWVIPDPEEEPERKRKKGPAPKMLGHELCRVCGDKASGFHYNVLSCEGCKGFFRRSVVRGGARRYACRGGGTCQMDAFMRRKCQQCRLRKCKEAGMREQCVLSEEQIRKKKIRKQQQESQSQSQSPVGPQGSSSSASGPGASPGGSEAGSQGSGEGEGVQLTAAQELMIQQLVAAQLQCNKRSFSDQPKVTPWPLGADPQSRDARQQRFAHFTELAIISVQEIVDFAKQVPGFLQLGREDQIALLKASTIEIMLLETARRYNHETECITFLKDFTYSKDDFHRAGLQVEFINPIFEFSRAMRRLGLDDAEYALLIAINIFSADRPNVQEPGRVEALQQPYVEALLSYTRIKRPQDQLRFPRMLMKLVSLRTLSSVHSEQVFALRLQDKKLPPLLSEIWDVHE", "test": "ATG_LXRb_TRANS: Attagene TRANS-FACTORIAL HepG2 Assay for human Liver X Receptor beta (LXRb) (AID 2282981; active means hit-call score of the fitted dose curve at least 0.9, where 1 is the maximum)", "conditions": "HepG2 Attagene TRANS GAL4-LXRb reporter, mRNA", "method_in_brief": "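Transient transfection HepG2 (multiplexed RTUs, GAL4-UAS); NR-Gal4 chimera; 24 h exposure; RNA → RT-PCR → 6-FAM primer extension → HpaI → CE; increase vs DMSO.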"}, "[3]": {"molecular_target": "Hepatocyte nuclear factor 4-alpha (Homo sapiens) (UniProt P41235)", "sequence (P41235 whole entry, looked up, the tested form may be a part)": "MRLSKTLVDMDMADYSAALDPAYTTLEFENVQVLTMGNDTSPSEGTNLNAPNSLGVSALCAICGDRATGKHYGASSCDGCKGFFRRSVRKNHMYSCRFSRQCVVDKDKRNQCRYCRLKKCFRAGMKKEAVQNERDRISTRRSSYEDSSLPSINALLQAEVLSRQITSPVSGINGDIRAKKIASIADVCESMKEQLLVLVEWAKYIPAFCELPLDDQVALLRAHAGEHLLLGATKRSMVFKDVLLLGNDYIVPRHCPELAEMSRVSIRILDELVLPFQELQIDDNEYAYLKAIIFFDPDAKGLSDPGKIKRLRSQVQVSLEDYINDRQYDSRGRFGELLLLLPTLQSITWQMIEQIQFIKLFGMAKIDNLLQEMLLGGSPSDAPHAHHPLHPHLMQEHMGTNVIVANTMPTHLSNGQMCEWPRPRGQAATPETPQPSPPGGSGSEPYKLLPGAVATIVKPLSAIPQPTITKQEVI", "test": "ATG_HNF4a_TRANS: Attagene TRANS-FACTORIAL HepG2 Assay for human Hepatocyte Nuclear Factor 4 alpha (HNF4a) (AID 2282982; active means hit-call score of the fitted dose curve at least 0.9, where 1 is the maximum)", "conditions": "HepG2 HNF4a transactivation reporter, mRNA readout", "method_in_brief": "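Readout is fluorescent reporter-transcript fragments resolved by capillary electrophoresis after RT-PCR from HepG2 cells dosed for 24 h. Cells carried transfected GAL4-UAS reporter constructs measuring exogenous NR-GAL4 chimera activity; DMSO served as baseline.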"}, "[4]": {"test": "ATG_M_06_TRANS: Attagene TRANS-FACTORIAL HepG2 Assay for M06 Transcription Factor (Internal Marker) (AID 2282983; active means hit-call score of the fitted dose curve at least 0.9, where 1 is the maximum)", "conditions": "HepG2 Attagene TRANS M06 internal marker reporter", "method_in_brief": "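Measured by capillary electrophoresis of fluorescently labelled RT-PCR products, this endpoint reflects reporter mRNA in HepG2 cells harbouring exogenous NR-GAL4 reporter constructs after 24 h exposure, with DMSO as baseline.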"}, "[5]": {"test": "ATG_M_32_TRANS: Attagene TRANS-FACTORIAL HepG2 Assay for M32 Transcription Factor (Internal Marker) (AID 2282984; active means hit-call score of the fitted dose curve at least 0.9, where 1 is the maximum)", "conditions": "HepG2 Attagene TRANS M32 internal marker reporter", "method_in_brief": "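Measures reporter mRNA induction in human HepG2 liver cells after 24 h chemical treatment. Transcripts from transiently transfected GAL4-UAS reporter units are amplified, fluorescently labelled and sized by capillary electrophoresis; gain of signal relative to DMSO.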"}, "[6]": {"molecular_target": "Nuclear receptor subfamily 4 group A member 2 (Homo sapiens) (UniProt P43354)", "sequence (P43354 whole entry, looked up, the tested form may be a part)": "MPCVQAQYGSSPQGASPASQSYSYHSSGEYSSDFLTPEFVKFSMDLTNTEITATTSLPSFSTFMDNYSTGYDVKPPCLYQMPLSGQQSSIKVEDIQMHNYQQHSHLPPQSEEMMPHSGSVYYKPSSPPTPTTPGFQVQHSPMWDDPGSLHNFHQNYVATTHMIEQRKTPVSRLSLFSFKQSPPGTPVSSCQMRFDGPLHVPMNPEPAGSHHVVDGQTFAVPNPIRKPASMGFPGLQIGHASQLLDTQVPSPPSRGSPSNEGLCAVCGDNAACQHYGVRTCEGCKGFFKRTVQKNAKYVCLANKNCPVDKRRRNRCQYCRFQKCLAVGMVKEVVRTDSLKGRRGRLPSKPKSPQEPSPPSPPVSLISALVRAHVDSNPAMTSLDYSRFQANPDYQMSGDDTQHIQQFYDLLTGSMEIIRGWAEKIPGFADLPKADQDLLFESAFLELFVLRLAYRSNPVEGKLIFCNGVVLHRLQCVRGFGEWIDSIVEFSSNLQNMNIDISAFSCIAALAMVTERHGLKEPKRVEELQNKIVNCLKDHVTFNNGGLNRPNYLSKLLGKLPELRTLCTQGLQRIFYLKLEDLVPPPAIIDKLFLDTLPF", "test": "ATG_NURR1_TRANS: Attagene TRANS-FACTORIAL HepG2 Assay for human Nuclear Receptor Related Protein 1 (NURR1) (AID 2282985; active means hit-call score of the fitted dose curve at least 0.9, where 1 is the maximum)", "conditions": "HepG2 Attagene TRANS reporter, mRNA readout", "method_in_brief": "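Transient transfection of HepG2, human liver cells, with multiple GAL4-UAS reporter transcription units. Cells dosed 24 h, RNA isolated, reverse-transcribed, PCR-amplified, FAM-labelled, HpaI-digested, sized by capillary electrophoresis. DMSO served as negative control.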"}, "[7]": {"molecular_target": "Transcriptional activator Myb (Homo sapiens) (UniProt P10242)", "sequence (P10242 whole entry, looked up)": "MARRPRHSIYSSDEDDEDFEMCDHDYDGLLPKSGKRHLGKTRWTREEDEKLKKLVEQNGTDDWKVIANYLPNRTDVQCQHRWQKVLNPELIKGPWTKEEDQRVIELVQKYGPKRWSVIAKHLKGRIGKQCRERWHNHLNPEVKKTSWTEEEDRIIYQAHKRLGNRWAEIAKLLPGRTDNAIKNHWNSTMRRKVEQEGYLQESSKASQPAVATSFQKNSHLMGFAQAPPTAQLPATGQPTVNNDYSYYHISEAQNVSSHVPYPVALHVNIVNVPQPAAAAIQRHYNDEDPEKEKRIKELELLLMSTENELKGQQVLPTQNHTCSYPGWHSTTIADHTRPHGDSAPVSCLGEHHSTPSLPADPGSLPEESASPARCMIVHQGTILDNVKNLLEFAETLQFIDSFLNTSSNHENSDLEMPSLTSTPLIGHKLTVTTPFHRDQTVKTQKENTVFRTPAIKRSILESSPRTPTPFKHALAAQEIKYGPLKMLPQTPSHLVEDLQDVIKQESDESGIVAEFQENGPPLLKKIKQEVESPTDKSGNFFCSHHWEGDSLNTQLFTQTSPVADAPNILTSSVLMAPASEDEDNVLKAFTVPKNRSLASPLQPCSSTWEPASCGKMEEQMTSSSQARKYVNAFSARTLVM", "test": "ATG_Myb_CIS: Attagene CIS-FACTORIAL HepG2 Assay for human Myeloblastosis (Myb) Proto-Oncogene Transcription Factor (AID 2282986)", "conditions": "HepG2 Attagene CIS-FACTORIAL Myb reporter transcription; actives raise or lower the signal", "method_in_brief": "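Endogenous transcription factor activity at a Myb-responsive cis element is reported in human liver HepG2 cells after 24 h chemical treatment. Reporter mRNA is detected by RT-PCR and capillary electrophoresis fluorescence, with DMSO as baseline.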"}, "[8]": {"molecular_target": "Nuclear respiratory factor 1 (Homo sapiens) (UniProt Q16656)", "sequence (Q16656 whole entry, looked up)": "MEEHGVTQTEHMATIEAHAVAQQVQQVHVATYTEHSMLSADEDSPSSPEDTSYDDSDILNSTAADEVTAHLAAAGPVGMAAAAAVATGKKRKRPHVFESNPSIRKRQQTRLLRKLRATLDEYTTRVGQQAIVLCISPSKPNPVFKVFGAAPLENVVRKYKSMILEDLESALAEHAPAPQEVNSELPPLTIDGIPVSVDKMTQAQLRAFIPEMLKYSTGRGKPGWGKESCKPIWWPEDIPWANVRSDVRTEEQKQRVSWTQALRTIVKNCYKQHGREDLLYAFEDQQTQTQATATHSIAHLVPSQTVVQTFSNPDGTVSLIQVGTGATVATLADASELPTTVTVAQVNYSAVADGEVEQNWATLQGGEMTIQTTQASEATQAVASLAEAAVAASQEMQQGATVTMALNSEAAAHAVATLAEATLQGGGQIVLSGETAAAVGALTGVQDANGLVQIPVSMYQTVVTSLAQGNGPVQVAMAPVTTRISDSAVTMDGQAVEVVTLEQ", "test": "ATG_NRF1_CIS: Attagene CIS-FACTORIAL HepG2 Assay for human Nuclear Respiratory Factor 1 (NRF1) Orphan Gene (AID 2282987)", "conditions": "HepG2 NRF1 cis-element reporter, Attagene multiplex; actives raise or lower the signal", "method_in_brief": "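Human hepatoma HepG2 cells carrying transfected promoter-regulated reporter units were incubated with test chemicals for 24 h. Reporter transcripts were measured by RT-PCR plus capillary electrophoresis, and endpoints derived by bidirectional fitting with DMSO as baseline.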"}, "[9]": {"test": "ATG_NFI_CIS: Attagene CIS-FACTORIAL HepG2 Assay for human Nuclear Factor I (NFI) (AID 2282989)", "conditions": "HepG2 cis-regulatory reporter, NFI response element transcription; actives raise or lower the signal", "method_in_brief": "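After transient transfection of HepG2 with cis-promoter reporter constructs and 24 h dosing, RNA is reverse-transcribed, amplified, 6-FAM end-labelled and HpaI-digested before capillary analysis. Bidirectional curve fitting against DMSO.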"}, "[10]": {"molecular_target": "Myc proto-oncogene protein (Homo sapiens) (UniProt P01106)", "sequence (P01106 whole entry, looked up)": "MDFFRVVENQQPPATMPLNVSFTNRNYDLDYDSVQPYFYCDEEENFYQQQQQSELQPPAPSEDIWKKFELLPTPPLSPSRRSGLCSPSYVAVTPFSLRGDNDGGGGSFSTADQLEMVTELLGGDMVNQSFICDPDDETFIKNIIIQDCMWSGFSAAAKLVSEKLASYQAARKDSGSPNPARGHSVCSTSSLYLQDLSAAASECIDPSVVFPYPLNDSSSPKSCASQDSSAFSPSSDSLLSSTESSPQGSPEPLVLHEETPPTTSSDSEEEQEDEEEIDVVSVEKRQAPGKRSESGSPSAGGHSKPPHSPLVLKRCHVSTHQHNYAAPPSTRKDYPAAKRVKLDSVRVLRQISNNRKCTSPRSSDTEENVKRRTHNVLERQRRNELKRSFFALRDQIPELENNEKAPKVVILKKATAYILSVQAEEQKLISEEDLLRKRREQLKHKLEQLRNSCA", "test": "ATG_Myc_CIS: Attagene CIS-FACTORIAL HepG2 Assay for human Myelocytomatosis (Myc) Proto-Oncogene Transcription Factor (AID 2282990)", "conditions": "HepG2, Attagene cis-reporter transcription factor activity; actives raise or lower the signal", "method_in_brief": "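Cells of the HepG2 human liver line bear multiple cis-driven reporter transcription units. Reporter mRNA after 24 h exposure is reverse-transcribed, amplified, labelled and resolved by capillary electrophoresis, with gain- or loss-of-signal fitting relative to DMSO.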"}, "[11]": {"test": "ATG_NF_kB_CIS: Attagene CIS-FACTORIAL HepG2 Assay for human Nuclear Factor Kappa B (NF-kB) (AID 2282991)", "conditions": "HepG2 Attagene cis-factorial NF-kB reporter mRNA; actives raise or lower the signal", "method_in_brief": "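Multiplexed cis-reporter assay in transiently transfected HepG2. 24 h treatment; RNA isolated, RT-PCR, labelled fragments resolved by CE. DMSO baseline.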"}, "[12]": {"test": "ATG_NRF2_ARE_CIS: Attagene CIS-FACTORIAL HepG2 Assay for human Nuclear Factor Erythroid 2 Related Factor 2 (NFR2) response to Antioxidant Response Elements (ARE) (AID 2282992)", "conditions": "HepG2 Attagene ARE/NRF2 reporter, transcription factor activity; actives raise or lower the signal", "method_in_brief": "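Cis-factorial assay: transfected HepG2 reporter library, 24 h dosing, mRNA readout via RT-PCR/CE; DMSO-referenced bidirectional analysis.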"}, "[13]": {"test": "ATG_Oct_MLP_CIS: Attagene CIS-FACTORIAL HepG2 Assay for human Octamer-Binding Transcription Factor (Oct) (AID 2282993)", "conditions": "HepG2 Attagene cis-factorial Oct reporter, mRNA; actives raise or lower the signal", "method_in_brief": "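Cells of the HepG2 line express promoter-controlled reporter sequences whose mRNA levels, after 24 h treatment, are measured by RT-PCR and capillary electrophoresis. Increases and decreases are scored relative to DMSO.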"}, "[14]": {"molecular_target": "Cellular tumor antigen p53 (Homo sapiens) (UniProt P04637)", "sequence (P04637 whole entry, looked up)": "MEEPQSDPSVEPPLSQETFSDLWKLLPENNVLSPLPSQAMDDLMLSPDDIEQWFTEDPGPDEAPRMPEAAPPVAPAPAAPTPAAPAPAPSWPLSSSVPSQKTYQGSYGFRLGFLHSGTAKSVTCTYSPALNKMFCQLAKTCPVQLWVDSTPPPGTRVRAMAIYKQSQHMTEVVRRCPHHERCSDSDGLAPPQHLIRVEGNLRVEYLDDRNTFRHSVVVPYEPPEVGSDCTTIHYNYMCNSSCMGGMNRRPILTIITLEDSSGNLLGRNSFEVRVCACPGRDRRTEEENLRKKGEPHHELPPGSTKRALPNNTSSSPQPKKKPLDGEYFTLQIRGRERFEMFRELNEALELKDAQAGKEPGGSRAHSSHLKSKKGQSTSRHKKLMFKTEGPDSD", "test": "ATG_p53_CIS: Attagene CIS-FACTORIAL HepG2 Assay for human p53 Transcription Factor (AID 2282994)", "conditions": "HepG2 p53 cis-element reporter, Attagene mRNA; actives raise or lower the signal", "method_in_brief": "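Using HepG2 hepatoma cells carrying cis-acting multiplexed reporters, mRNA induction is detected after a 24 h exposure. Gain- and loss-of-signal responses are fitted relative to DMSO-treated cells.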"}, "[15]": {"test": "BSK_3C_TissueFactor: BioMAP Diversity Plus: 3C Assay for Tissue Factor Biomarker Activity (AID 2282997)", "conditions": "BioMAP 3C HUVEC, tissue factor biomarker readout; actives raise or lower the signal", "method_in_brief": "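Values derive from bidirectional curve fitting against DMSO of Tissue Factor ELISA signals, taken 24 h after dosing primary human umbilical vein endothelial cells.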"}, "[16]": {"molecular_target": "Estrogen-related receptor gamma (Homo sapiens) (UniProt P62508)", "sequence (P62508 whole entry, looked up, the tested form may be a part)": "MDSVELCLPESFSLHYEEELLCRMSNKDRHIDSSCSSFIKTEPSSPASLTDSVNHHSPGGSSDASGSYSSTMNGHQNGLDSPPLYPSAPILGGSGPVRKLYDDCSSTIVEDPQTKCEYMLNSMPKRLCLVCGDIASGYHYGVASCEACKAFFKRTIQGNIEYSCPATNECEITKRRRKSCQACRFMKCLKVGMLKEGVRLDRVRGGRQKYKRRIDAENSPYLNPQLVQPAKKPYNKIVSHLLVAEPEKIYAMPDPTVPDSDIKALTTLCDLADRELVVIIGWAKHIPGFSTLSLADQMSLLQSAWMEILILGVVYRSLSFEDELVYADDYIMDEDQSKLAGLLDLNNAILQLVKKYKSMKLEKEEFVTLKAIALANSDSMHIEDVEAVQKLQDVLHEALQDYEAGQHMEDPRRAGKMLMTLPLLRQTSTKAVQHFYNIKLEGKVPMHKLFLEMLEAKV", "test": "ATG_ERRg_TRANS: Attagene TRANS-FACTORIAL HepG2 Assay for human Estrogen-Related Receptor gamma (ERRg) (AID 2282977; active means hit-call score of the fitted dose curve at least 0.9, where 1 is the maximum;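 further: hits increase reporter signal over DMSO so potencies reflect activators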)", "conditions": "HepG2 Attagene TRANS reporter, ERRg transactivation", "method_in_brief": "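Transfect HepG2 with multiple GAL4-UAS reporter transcription units; dose chemicals 24 h; isolate RNA, reverse-transcribe with oligo(dT), PCR-amplify, label with 6-FAM, digest with HpaI; size fragments by capillary electrophoresis. DMSO serves as negative control.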"}, "[17]": {"molecular_target": "Glucocorticoid receptor (Homo sapiens) (UniProt P04150)", "test": "ATG_GR_TRANS: Attagene TRANS-FACTORIAL HepG2 Assay for human Glucocorticoid Receptor (GR) (AID 2282978; active means hit-call score of the fitted dose curve at least 0.9, where 1 is the maximum;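 further: activators score as hits since higher reporter transcript over DMSO is fitted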)", "conditions": "HepG2 Attagene TRANS GR reporter, mRNA transcription", "method_in_brief": "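Multiplexed TRANS reporter system, HepG2; 24 h exposure; RNA → oligo(dT) RT → reporter-specific PCR → 6-FAM primer extension → HpaI cut → CE fluorescence. Gain-of-signal vs DMSO.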"}, "[18]": {"molecular_target": "Bile acid receptor (Homo sapiens) (UniProt Q96RI1)", "sequence (Q96RI1 whole entry, looked up, the tested form may be a part)": "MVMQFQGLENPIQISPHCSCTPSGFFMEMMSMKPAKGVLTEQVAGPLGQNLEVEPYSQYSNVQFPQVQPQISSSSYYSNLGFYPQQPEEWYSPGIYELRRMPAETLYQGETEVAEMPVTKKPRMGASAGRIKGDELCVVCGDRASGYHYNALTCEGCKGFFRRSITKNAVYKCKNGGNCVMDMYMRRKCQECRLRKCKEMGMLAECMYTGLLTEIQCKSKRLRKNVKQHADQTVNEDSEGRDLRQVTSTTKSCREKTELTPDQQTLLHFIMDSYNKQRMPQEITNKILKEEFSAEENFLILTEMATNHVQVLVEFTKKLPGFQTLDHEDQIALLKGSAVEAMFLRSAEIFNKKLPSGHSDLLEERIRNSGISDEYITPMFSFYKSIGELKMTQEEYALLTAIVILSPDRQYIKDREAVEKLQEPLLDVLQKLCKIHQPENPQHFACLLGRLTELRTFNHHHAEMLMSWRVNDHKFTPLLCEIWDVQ", "test": "ATG_FXR_TRANS: Attagene TRANS-FACTORIAL HepG2 Assay for Farnesoid X Receptor (FXR) (AID 2282979; active means hit-call score of the fitted dose curve at least 0.9, where 1 is the maximum;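 further: hits raise reporter mRNA above DMSO so AC50 marks FXR activation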)", "conditions": "HepG2 Attagene TRANS FXR-GAL4 reporter transcription", "method_in_brief": "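Chimeric FXR-GAL4 activity in transiently transfected human HepG2 liver cells is scored as induction of reporter mRNA after 24 h of dosing. Detection uses RT-PCR with fluorescent labelling and capillary electrophoresis, with DMSO serving as baseline.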"}}, "note": "Results filed as inconclusive are left out. Activity calls are given as the source filed them. How the source made its calls, unless noted: active means hit-call score of the fitted dose curve at least 0.9, where 1 is the maximum; inactive means score below 0.9.", "data": [{"smiles": "CNC(=O)N(C)c1nnc(C(C)(C)C)s1", "values": [{"measurement": "outcome", "setting": "[1]", "value": "inactive"}, {"measurement": "outcome", "setting": "[2]", "value": "inactive"}, {"measurement": "outcome", "setting": "[3]", "value": "inactive"}, {"measurement": "outcome", "setting": "[4]", "value": "inactive"}, {"measurement": "outcome", "setting": "[5]", "value": "inactive"}, {"measurement": "outcome", "setting": "[6]", "value": "inactive"}, {"measurement": "outcome", "setting": "[7]", "value": "inactive"}, {"measurement": "outcome", "setting": "[8]", "value": "inactive"}, {"measurement": "outcome", "setting": "[9]", "value": "inactive"}, {"measurement": "outcome", "setting": "[10]", "value": "inactive"}, {"measurement": "outcome", "setting": "[11]", "value": "inactive"}, {"measurement": "AC50", "setting": "[12]", "value": "60.1 µM (active)"}, {"measurement": "outcome", "setting": "[13]", "value": "inactive"}, {"measurement": "outcome", "setting": "[14]", "value": "inactive"}, {"measurement": "outcome", "setting": "[15]", "value": "inactive"}]}, {"smiles": "CCCCC(O)(Cn1cncn1)c1ccc(Cl)cc1Cl", "note": "(centres undefined)", "values": [{"measurement": "outcome", "setting": "[16]", "value": "inactive"}, {"measurement": "outcome", "setting": "[4]", "value": "inactive"}, {"measurement": "outcome", "setting": "[6]", "value": "inactive"}, {"measurement": "outcome", "setting": "[7]", "value": "inactive"}, {"measurement": "outcome", "setting": "[8]", "value": "inactive"}, {"measurement": "outcome", "setting": "[9]", "value": "inactive"}, {"measurement": "outcome", "setting": "[10]", "value": "inactive"}, {"measurement": "outcome", "setting": "[11]", "value": "inactive"}, {"measurement": "AC50", "setting": "[12]", "value": "20.8 µM (active)"}, {"measurement": "AC50", "setting": "[13]", "value": "62.5 µM (active)"}, {"measurement": "outcome", "setting": "[14]", "value": "inactive"}, {"measurement": "outcome", "setting": "[15]", "value": "inactive"}]}, {"smiles": "CCOc1cc(C(C)(C)C)ccc1C1COC(c2c(F)cccc2F)=N1", "note": "(centres undefined)", "values": [{"measurement": "outcome", "setting": "[16]", "value": "inactive"}, {"measurement": "outcome", "setting": "[3]", "value": "inactive"}, {"measurement": "outcome", "setting": "[5]", "value": "inactive"}, {"measurement": "outcome", "setting": "[7]", "value": "inactive"}, {"measurement": "outcome", "setting": "[8]", "value": "inactive"}, {"measurement": "outcome", "setting": "[9]", "value": "inactive"}, {"measurement": "outcome", "setting": "[10]", "value": "inactive"}, {"measurement": "outcome", "setting": "[11]", "value": "inactive"}, {"measurement": "AC50", "setting": "[12]", "value": "1.62 µM (active)"}, {"measurement": "AC50", "setting": "[13]", "value": "0.581 µM (active)"}, {"measurement": "AC50", "setting": "[15]", "value": "37 µM (active)"}]}, {"smiles": "CO/N=C(/C1=NOCCO1)c1ccccc1Oc1ncnc(Oc2ccccc2Cl)c1F", "values": [{"measurement": "outcome", "setting": "[17]", "value": "inactive"}, {"measurement": "outcome", "setting": "[18]", "value": "inactive"}, {"measurement": "outcome", "setting": "[1]", "value": "inactive"}, {"measurement": "outcome", "setting": "[2]", "value": "inactive"}, {"measurement": "outcome", "setting": "[3]", "value": "inactive"}, {"measurement": "outcome", "setting": "[5]", "value": "inactive"}, {"measurement": "outcome", "setting": "[6]", "value": "inactive"}, {"measurement": "outcome", "setting": "[7]", "value": "inactive"}, {"measurement": "AC50", "setting": "[8]", "value": "5.54 µM (active)"}, {"measurement": "outcome", "setting": "[9]", "value": "inactive"}, {"measurement": "outcome", "setting": "[10]", "value": "inactive"}, {"measurement": "outcome", "setting": "[11]", "value": "inactive"}, {"measurement": "AC50", "setting": "[12]", "value": "0.946 µM (active)"}, {"measurement": "AC50", "setting": "[13]", "value": "0.833 µM (active)"}, {"measurement": "outcome", "setting": "[14]", "value": "inactive"}, {"measurement": "outcome", "setting": "[15]", "value": "inactive"}]}]}
